# Source: article PMC7862700, “An all-to-all approach to the identification of sequence-specific readers for epigenetic DNA modifications on cytosine”
# Assays:
# Assay in all cases: DAPPL (digital affinity profiling via proximity ligation, sequencing); 10 mM Tris-HCl pH 7.5, 50 mM NaCl, 1 mM DTT, 4% glycerol, room temperature, 30 min; GST-TFs on glutathione beads, 16-mer random dsDNA library, 0.1% formaldehyde crosslink after washing; high values mean tight binding
# FEV = target: T1, FEV (Homo sapiens, UniProt Q99581 1-238); details: protein: recombinant; tags: N-terminal GST; dsDNA, one strand shown
# T1 sequence: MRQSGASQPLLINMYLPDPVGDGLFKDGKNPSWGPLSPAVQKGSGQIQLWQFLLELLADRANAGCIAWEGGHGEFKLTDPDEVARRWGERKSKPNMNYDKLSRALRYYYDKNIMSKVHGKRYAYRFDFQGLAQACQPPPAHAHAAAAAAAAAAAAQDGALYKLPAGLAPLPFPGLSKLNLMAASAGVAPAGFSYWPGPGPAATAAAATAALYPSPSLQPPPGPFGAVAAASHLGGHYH
# In short: (§1)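 Binding signal is given per hexamer as its read frequency for a factor divided by its frequency in the tag-only sample. GST-fused human transcription factors were expressed in yeast, captured on glutathione beads, barcoded with DNA and pooled with that sample, then incubated with 200 nmole of a 16-mer random double-stranded DNA library in Tris/NaCl/DTT/glycerol buffer for 30 min at room temperature. The pools were then washed, crosslinked, proximity-ligated, amplified by PCR and sequenced on an Illumina NextSeq500.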
# ETV5 = ETV5 (Homo sapiens, UniProt P41161 1-510); details: protein: recombinant; tags: N-terminal GST; dsDNA, one strand shown
# In short: as §1
# HSF1 = HSF1 (Homo sapiens, UniProt Q00613 1-529); details: protein: recombinant; tags: N-terminal GST; chain copies: 3; dsDNA, one strand shown
# In short: as §1
# SPIC = target: T2, SPIC (Homo sapiens, UniProt Q8N5J4 1-248); details: protein: recombinant; tags: N-terminal GST; dsDNA, one strand shown
# T2 sequence: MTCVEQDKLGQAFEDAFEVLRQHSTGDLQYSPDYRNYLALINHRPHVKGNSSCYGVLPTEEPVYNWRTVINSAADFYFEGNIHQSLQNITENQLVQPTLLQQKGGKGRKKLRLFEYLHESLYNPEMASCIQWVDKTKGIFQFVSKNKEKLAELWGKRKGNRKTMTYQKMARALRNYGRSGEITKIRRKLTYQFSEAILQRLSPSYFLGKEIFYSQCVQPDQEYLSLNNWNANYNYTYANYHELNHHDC
# In short: as §1
# ELF4 = ELF4 (Homo sapiens, UniProt Q99607 1-663); details: protein: recombinant; tags: N-terminal GST; dsDNA, one strand shown
# In short: as §1
# ELK4 = target: T3, ELK4 (Homo sapiens, UniProt P28324-2 1-405); details: protein: recombinant; tags: N-terminal GST; dsDNA, one strand shown
# T3 sequence: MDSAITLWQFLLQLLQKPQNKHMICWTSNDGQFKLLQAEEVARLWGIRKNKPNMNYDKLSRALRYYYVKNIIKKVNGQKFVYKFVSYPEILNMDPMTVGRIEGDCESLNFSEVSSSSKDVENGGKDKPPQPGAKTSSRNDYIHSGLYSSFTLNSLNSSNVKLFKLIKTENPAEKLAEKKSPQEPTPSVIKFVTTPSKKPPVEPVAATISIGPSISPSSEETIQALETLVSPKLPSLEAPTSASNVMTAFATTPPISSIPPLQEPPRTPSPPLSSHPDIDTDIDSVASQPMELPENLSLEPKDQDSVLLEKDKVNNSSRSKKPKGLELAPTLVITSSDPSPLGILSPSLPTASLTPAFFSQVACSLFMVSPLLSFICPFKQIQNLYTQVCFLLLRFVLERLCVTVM
# In short: as §1
# ETV2 = target: T4, ETV2 (Homo sapiens, UniProt O00321 1-342); details: protein: recombinant; tags: N-terminal GST; dsDNA, one strand shown
# T4 sequence: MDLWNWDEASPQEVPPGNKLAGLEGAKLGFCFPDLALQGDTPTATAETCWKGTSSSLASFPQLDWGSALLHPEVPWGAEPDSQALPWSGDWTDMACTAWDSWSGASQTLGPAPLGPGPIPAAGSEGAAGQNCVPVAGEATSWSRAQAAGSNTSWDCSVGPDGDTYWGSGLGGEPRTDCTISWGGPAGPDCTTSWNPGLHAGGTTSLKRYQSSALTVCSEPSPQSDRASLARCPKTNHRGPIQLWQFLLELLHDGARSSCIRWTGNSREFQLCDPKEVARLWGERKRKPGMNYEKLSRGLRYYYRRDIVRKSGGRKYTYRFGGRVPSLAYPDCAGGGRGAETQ
# In short: as §1
# ELF3 = target: T5, ELF3 (Homo sapiens, UniProt P78545 1-371); details: protein: recombinant; tags: N-terminal GST; dsDNA, one strand shown
# T5 sequence: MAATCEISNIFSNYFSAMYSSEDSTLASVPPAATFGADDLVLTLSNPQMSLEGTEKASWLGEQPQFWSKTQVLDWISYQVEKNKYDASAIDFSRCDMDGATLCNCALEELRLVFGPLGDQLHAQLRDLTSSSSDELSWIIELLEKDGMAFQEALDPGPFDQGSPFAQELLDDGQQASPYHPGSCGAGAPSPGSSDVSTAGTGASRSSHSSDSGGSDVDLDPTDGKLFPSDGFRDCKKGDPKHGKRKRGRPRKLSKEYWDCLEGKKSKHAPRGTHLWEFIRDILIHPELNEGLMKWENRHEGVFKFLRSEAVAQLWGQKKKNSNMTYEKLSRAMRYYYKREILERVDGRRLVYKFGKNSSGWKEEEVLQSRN
# In short: as §1
# CRX = CRX (Homo sapiens, UniProt O43186 1-299); details: protein: recombinant; tags: N-terminal GST; dsDNA, one strand shown
# In short: as §1
# ETV1 = ETV1 (Homo sapiens, UniProt P50549 1-477); details: protein: recombinant; tags: N-terminal GST; dsDNA, one strand shown
# In short: as §1
# ERF = target: T6, ERF (Homo sapiens, UniProt P50548 1-548); details: protein: recombinant; tags: N-terminal GST; dsDNA, one strand shown
# T6 sequence: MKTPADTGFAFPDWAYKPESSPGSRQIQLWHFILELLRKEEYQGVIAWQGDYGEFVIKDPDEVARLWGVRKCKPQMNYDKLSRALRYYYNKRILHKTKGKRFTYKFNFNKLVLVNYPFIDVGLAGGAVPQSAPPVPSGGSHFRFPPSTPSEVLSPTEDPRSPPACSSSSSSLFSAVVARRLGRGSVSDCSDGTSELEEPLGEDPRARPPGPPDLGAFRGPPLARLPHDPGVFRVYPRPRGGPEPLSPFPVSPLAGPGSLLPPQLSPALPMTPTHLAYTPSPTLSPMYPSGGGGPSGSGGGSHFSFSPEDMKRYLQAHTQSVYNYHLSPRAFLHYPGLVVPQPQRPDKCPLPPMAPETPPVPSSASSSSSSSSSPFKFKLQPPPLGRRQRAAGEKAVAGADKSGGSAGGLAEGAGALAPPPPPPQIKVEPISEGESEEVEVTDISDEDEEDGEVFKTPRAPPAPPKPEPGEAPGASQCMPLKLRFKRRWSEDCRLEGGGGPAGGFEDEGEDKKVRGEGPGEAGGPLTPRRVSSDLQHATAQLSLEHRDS
# In short: as §1
# ETV3L = target: T7, ETV3L (Homo sapiens, UniProt Q6ZN32 1-361); details: protein: recombinant; tags: N-terminal GST; dsDNA, one strand shown
# T7 sequence: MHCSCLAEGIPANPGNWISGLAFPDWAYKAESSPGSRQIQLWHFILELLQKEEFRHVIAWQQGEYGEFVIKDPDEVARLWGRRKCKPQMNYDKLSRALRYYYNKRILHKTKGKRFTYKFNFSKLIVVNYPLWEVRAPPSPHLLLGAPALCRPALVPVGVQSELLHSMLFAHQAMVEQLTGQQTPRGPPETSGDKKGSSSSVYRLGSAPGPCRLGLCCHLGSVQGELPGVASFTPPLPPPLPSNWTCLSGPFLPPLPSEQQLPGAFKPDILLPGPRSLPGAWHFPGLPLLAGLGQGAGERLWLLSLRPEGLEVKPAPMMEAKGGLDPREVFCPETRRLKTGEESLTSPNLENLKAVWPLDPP
# In short: as §1
# ETS2 = target: T8, ETS2 (Homo sapiens, UniProt P15036 1-469); details: protein: recombinant; tags: N-terminal GST; dsDNA, one strand shown
# T8 sequence: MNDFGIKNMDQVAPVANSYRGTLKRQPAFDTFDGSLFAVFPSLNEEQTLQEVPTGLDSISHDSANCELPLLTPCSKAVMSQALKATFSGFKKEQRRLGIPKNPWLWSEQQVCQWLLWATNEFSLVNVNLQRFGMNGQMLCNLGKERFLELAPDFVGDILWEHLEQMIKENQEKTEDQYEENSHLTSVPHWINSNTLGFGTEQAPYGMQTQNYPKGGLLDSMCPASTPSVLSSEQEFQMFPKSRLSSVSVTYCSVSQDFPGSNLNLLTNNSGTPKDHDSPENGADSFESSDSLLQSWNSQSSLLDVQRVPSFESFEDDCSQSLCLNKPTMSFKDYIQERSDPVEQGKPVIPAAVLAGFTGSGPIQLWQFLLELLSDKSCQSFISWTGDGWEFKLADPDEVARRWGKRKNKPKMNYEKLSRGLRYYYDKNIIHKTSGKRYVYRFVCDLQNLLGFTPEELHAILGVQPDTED
# In short: as §1
# SPDEF = target: T9, SPDEF (Homo sapiens, UniProt O95238 1-335); details: protein: recombinant; tags: N-terminal GST; dsDNA, one strand shown
# T9 sequence: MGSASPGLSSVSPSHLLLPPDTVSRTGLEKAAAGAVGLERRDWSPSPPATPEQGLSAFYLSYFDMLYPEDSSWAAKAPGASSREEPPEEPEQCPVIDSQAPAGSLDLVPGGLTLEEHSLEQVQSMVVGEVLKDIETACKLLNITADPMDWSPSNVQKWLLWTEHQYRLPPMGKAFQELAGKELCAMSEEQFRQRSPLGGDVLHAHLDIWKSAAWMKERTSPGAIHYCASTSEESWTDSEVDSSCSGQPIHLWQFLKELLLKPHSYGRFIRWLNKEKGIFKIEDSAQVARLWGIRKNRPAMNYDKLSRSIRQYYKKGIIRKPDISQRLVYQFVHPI
# In short: as §1
# ETV7 = target: T10, ETV7 (Homo sapiens, UniProt Q9Y603 1-341); details: protein: recombinant; tags: N-terminal GST; dsDNA, one strand shown
# T10 sequence: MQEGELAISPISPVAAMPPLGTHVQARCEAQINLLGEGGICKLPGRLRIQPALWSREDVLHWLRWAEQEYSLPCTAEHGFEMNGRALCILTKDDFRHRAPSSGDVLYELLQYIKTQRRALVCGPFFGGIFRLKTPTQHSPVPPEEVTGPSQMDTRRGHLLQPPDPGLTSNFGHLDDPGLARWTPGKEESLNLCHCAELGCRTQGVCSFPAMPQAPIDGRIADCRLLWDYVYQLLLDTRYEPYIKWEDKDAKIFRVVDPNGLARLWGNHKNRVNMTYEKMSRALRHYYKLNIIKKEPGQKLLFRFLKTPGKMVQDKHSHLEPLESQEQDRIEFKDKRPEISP
# In short: as §1
# ELF5 = target: T11, ELF5 (Homo sapiens, UniProt Q9UKW6-2 1-255); details: protein: recombinant; tags: N-terminal GST; dsDNA, one strand shown
# T11 sequence: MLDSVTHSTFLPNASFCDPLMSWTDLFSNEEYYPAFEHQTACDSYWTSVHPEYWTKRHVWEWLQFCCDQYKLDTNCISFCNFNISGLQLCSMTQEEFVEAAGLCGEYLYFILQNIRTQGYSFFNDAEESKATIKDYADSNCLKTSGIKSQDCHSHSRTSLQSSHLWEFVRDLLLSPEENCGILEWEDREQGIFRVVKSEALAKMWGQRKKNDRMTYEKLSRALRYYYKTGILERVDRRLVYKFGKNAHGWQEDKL
# In short: as §1
# ETV3 = target: T12, ETV3 (Homo sapiens, UniProt P41162-2 1-143); details: protein: recombinant; tags: N-terminal GST; dsDNA, one strand shown
# T12 sequence: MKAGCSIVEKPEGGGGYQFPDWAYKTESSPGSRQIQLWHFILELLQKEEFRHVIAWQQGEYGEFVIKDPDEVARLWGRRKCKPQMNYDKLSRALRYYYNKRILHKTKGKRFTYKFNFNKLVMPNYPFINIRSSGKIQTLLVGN
# In short: as §1
# ETV6 = ETV6 (Homo sapiens, UniProt P41212 1-452); details: protein: recombinant; tags: N-terminal GST; dsDNA, one strand shown
# In short: as §1
# ETV1, sequence (P50549 whole entry): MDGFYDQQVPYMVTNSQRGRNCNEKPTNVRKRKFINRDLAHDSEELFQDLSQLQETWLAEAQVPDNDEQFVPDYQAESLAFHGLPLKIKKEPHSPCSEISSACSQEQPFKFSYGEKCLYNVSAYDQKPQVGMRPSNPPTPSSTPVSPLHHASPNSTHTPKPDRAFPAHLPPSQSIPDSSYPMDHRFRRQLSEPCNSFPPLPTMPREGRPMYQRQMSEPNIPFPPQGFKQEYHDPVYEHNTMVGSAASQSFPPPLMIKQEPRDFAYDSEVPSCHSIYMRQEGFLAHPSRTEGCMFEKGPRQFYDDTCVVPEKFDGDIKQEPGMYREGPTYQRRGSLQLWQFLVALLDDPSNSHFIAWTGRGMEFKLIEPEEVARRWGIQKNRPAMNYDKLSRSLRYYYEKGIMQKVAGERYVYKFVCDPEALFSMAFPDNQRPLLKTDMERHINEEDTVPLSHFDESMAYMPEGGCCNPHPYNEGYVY
# HSF1, sequence (Q00613 whole entry): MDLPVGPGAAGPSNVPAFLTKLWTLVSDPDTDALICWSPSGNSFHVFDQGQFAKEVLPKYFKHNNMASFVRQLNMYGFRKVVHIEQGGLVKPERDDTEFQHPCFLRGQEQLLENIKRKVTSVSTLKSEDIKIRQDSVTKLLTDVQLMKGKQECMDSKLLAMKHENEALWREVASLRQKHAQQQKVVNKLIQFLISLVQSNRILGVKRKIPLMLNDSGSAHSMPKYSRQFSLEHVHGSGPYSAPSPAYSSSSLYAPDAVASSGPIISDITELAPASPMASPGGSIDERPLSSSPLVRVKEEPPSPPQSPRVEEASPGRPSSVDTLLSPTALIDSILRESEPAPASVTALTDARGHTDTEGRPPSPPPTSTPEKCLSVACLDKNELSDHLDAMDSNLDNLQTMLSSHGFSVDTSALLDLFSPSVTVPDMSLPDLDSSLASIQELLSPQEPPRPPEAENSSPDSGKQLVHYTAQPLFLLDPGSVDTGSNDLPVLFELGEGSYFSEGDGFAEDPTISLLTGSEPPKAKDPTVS
# ELF4, sequence (Q99607 whole entry): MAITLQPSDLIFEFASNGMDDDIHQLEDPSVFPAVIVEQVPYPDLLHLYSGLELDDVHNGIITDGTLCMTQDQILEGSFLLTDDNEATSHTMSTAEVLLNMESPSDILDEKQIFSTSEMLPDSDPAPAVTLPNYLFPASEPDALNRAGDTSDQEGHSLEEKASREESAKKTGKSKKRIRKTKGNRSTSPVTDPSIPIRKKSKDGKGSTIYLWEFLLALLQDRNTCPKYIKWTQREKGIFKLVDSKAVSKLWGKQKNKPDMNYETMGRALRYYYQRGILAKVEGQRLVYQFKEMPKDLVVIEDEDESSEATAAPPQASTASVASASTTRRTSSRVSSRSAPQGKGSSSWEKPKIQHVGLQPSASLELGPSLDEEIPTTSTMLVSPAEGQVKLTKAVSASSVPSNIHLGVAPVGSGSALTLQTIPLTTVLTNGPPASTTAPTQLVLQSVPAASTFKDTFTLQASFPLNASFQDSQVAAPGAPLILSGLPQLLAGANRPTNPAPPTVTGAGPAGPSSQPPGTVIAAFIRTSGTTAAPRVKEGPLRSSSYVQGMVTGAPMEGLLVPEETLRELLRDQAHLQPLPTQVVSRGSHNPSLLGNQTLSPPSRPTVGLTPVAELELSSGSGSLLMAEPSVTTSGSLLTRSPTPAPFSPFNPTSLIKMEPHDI
# ETV5, sequence (P41161 whole entry): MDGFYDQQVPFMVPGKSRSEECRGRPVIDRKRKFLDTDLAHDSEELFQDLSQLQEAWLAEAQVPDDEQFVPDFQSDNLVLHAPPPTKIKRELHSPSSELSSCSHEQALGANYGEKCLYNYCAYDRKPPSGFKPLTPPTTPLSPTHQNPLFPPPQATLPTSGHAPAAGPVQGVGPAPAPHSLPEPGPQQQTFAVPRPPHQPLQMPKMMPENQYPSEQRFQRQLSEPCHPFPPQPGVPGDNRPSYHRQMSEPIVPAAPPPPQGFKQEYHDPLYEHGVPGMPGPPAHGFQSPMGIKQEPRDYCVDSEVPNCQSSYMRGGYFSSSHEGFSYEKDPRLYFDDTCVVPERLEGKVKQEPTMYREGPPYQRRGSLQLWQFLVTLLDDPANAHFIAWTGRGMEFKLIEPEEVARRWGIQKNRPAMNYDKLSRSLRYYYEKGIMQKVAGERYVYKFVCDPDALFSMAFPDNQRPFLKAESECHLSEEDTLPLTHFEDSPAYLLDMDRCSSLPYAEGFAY
# CRX, sequence (O43186 whole entry): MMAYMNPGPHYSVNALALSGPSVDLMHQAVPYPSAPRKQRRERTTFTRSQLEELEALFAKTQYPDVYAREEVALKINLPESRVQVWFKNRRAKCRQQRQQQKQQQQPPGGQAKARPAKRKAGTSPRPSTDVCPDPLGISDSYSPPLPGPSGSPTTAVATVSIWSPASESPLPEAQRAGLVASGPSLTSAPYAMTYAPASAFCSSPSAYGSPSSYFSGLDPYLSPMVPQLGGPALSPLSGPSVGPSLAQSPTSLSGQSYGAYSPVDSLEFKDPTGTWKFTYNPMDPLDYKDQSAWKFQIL
# ETV6, sequence (P41212 whole entry): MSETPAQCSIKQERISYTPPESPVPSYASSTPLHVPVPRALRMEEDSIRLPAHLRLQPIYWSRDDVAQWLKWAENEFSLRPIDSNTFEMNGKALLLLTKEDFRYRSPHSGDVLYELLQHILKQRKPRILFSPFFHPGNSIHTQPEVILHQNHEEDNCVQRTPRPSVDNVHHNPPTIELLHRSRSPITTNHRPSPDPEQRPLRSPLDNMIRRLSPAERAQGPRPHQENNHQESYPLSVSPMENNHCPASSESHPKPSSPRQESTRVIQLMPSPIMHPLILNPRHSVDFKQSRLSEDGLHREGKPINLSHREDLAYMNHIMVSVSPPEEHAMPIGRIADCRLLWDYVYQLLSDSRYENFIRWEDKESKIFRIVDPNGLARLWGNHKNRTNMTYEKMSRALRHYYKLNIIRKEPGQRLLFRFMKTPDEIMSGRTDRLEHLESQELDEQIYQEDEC
sequence,measurement,setting,value
CTGAAT,binding signal,FEV,"1.32 fold enrichment (6-mer frequency, TF over GST control)"
same,binding signal,ETV5,"1.29 fold enrichment (6-mer frequency, TF over GST control)"
same,binding signal,HSF1,"1.37 fold enrichment (6-mer frequency, TF over GST control)"
same,binding signal,SPIC,"1.29 fold enrichment (6-mer frequency, TF over GST control)"
same,binding signal,ELF4,"1.29 fold enrichment (6-mer frequency, TF over GST control)"
same,binding signal,ELK4,"1.31 fold enrichment (6-mer frequency, TF over GST control)"
same,binding signal,ETV2,"1.5 fold enrichment (6-mer frequency, TF over GST control)"
same,binding signal,ELF3,"1.15 fold enrichment (6-mer frequency, TF over GST control)"
same,binding signal,CRX,"1.34 fold enrichment (6-mer frequency, TF over GST control)"
same,binding signal,ETV1,"1.36 fold enrichment (6-mer frequency, TF over GST control)"
same,binding signal,ERF,"1.47 fold enrichment (6-mer frequency, TF over GST control)"
same,binding signal,ETV3L,"1.32 fold enrichment (6-mer frequency, TF over GST control)"
same,binding signal,ETS2,"1.32 fold enrichment (6-mer frequency, TF over GST control)"
same,binding signal,SPDEF,"1.53 fold enrichment (6-mer frequency, TF over GST control)"
same,binding signal,ETV7,"1.17 fold enrichment (6-mer frequency, TF over GST control)"
same,binding signal,ELF5,"1.18 fold enrichment (6-mer frequency, TF over GST control)"
same,binding signal,ETV3,"1.29 fold enrichment (6-mer frequency, TF over GST control)"
same,binding signal,ETV6,"1.22 fold enrichment (6-mer frequency, TF over GST control)"
